In PubChem BioAssay (NCI):
This is part of a sample that, as a whole, favours compounds with a hit. Of some 83,000 tested, about 20% had one in any assay.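 Interpretation: 100, growth as untreated; towards 0, rising growth inhibition; 0, no net growth; 0 to -100, cell death. Compounds scoring below 10 were considered active.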 Values without a mark were called inactive. Calls of active or inactive are those of the source.

Columns and labels:
Assay in all cases: NCI-60 one-dose screen, 48 h (100 = growth as untreated, 0 = no growth, -100 = all killed)
Settings in all cases: 10 µM unless noted
NCI-H23 lung = test system: NCI-H23 lung
NCI-H226 lung = test system: NCI-H226 lung
NCI-H322M lung = test system: NCI-H322M lung
HOP-62 NSCLC = test system: HOP-62 NSCLC
NCI-H460 lung = test system: NCI-H460 lung
HOP-92 NSCLC = test system: HOP-92 NSCLC
NCI-H522 lung = test system: NCI-H522 lung
A549/ATCC NSCLC = test system: A549/ATCC NSCLC
786-0 renal = test system: 786-0 renal
COLO 205 colon = test system: COLO 205 colon
DU-145 prostate = test system: DU-145 prostate
K-562 leukemia = test system: K-562 leukemia
MALME-3M melanoma = test system: MALME-3M melanoma
MDA-MB-231 breast = test system: MDA-MB-231 breast
RXF 393 renal = test system: RXF 393 renal
SF-268 CNS = test system: SF-268 CNS
SF-295 CNS = test system: SF-295 CNS
SF-539 CNS = test system: SF-539 CNS
UACC-257 melanoma = test system: UACC-257 melanoma
M14 melanoma = test system: M14 melanoma

SMILES	growth (NCI-H23 lung)	growth (NCI-H226 lung)	growth (NCI-H322M lung)	growth (HOP-62 NSCLC)	growth (NCI-H460 lung)	growth (HOP-92 NSCLC)	growth (NCI-H522 lung)	growth (A549/ATCC NSCLC)	growth (786-0 renal)	growth (COLO 205 colon)	growth (DU-145 prostate)	growth (K-562 leukemia)	growth (MALME-3M melanoma)	growth (MDA-MB-231 breast)	growth (RXF 393 renal)	growth (SF-268 CNS)	growth (SF-295 CNS)	growth (SF-539 CNS)	growth (UACC-257 melanoma)	growth (M14 melanoma)
Cc1[nH]c(=S)[nH]c(=O)c1C	101%	99.7%	114%	107%	109%	125%	95.4%	94.3%	106%	115%	110%	99.7%	109%	105%	115%	108%	103%	103%	92.9%	109%
COC1(OC)C2(Cl)C(Cl)=C(Cl)C1(Cl)C1COCC12 (stereo not given)	109%	93.6%	104%	96.5%	86.8%	105%	79.5%	64%	104%	113%	102%	97.3%	110%	105%	103%	108%	102%	109%	63.3%	100%
O=C(NCc1ccco1)Nc1cccc2c(NC(=O)NCc3ccco3)cccc12	75.5% [100 µM]	112% [100 µM]	120% [100 µM]	104% [100 µM]	111% [100 µM]	124% [100 µM]	36.5% [100 µM]	108% [100 µM]	104% [100 µM]	71.4% [100 µM]	53% [100 µM]	32.9% [100 µM]	111% [100 µM]	97.9% [100 µM]	117% [100 µM]	96.3% [100 µM]	84.1% [100 µM]	30.2% [100 µM]	112% [100 µM]	66.3% [100 µM]
CC(C)Sc1ncnc2nc[nH]c12	114%	102%	122%	105%	99.4%	91.7%	109%	91.6%	101%	96.8%	121%	113%	109%	105%	93%	121%	107%	100%	91.7%	105%
Cn1/c(=N\N=C\c2ccccc2OCCO)sc2ccccc21	101%	88.3%	80.7%	106%	101%	82.5%	90%	102%	115%	91%	109%	76.7%	80.2%	72.1%	102%	94.1%	94%	92.9%	121%	103%
OCCOc1ccc(-c2cc(-c3ccccn3)nc(-c3ccccn3)c2)cc1	18.5%	0.498% (active)	9.08% (active)	4.56% (active)	0.477% (active)	-1.12% (active)	-18.8% (active)	4.79% (active)	1.56% (active)	0.364% (active)	-10.2% (active)	-2.31% (active)	17.3%	21.4%	2.52% (active)	15%	14.6%	-6.53% (active)	1.35% (active)	-62.5% (active)
CS(=O)CC(=N\O)/C(CS(C)=O)=N\O (stereo not given)	106%	110%	98%	102%	111%	105%	96%	97.4%	99.2%	106%	102%	106%	97.5%	101%	114%	98.5%	101%	101%	96.3%	96.3%
CCOC(=O)CNC(=O)Sc1ccc(C(C)(C)C)cc1	98.1%	87.2%	79.6%	122%	102%	138%	69.6%	109%	102%	119%	114%	71.9%	90.7%	105%	118%	107%	102%	94%	111%	102%
